Source: PubChem (The Scripps Research Institute Molecular Screening Center)
CHO-K1 Ca antag: M1 antagonist counterscreen hit in parental CHO-K1 cells; 360,000 tested, 0.6% active; AID 602250; ATP-induced calcium, Fluo-8 fluorescence; inhibition, % at 3 µM;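 active = inhibition above a per-plate cutoff, the plate's mean sample inhibition plus 3 SD, cut at about 24% in these data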;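 also: 0% = DMSO plus EC80 ATP and 100% = DMSO alone without ATP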
CHO-K1 Ca ag: M1 agonist counterscreen hit in parental CHO-K1 cells | AID 602248 | 360,000 tested, 0.48% active | activation, % at 3 µM | Fluo-8 calcium fluorescence; scaled to maximal ATP response, vehicle zero; in the data active = activation above about 15%;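 also: untransfected CHO-K1 host cells lacking M1 receptor as counterscreen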
M1 PAM parental: nonselective activator or artifact in parental CHO-K1 calcium assay | ATP EC20, Fluo-8 calcium fluorescence; 0% at ATP EC20, 100% at ATP max | activation, % at 3 µM | 360,000 tested, 0.02% active | AID 602247;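 active = activation above the run cutoff, the mean activation of all test compounds plus 3 SD, cut at about 40% in these data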;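 also: peak over basal fluorescence ratio in a 140 s read after ATP addition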
CHRM1 PAM: human CHRM1 positive allosteric modulation; P11229; CHO-K1 hM1, Fluo-8 calcium fluorescence, ACh EC20; 0% = ACh EC20, 100% = maximal ACh; activation, % at 3 µM; 360,000 tested, 0.088% active; in the data active = activation above about 19%, passing the limit was not always enough
Target sequence (P11229 whole entry, looked up): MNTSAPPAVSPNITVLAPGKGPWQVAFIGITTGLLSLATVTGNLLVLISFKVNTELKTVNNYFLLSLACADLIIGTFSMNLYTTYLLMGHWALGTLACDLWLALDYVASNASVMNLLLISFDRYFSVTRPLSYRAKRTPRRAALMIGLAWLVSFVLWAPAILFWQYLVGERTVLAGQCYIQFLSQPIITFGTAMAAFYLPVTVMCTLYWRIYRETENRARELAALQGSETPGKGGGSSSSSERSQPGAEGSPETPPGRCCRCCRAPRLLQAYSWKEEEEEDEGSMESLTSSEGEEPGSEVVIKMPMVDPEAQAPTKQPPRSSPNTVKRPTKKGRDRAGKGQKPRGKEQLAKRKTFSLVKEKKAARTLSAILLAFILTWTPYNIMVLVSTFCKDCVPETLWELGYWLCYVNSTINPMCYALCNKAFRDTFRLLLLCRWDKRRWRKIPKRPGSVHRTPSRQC
M1 ag: activates human CHRM1 receptor. P11229. CHO-K1 hM1, Fluo-8 calcium fluorescence, agonist mode; 0% DMSO, 100% acetylcholine EC100. activation, % at 3 µM. 360,000 tested, 0.33% active. AID 588814;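 active = activation above the run's mean compound activation plus 3 SD, cut at about 16% in these data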;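 also: peak over basal fluorescence ratio within a 140 s kinetic read after compound addition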
CHRM1 antagonist: antagonists of human M1 muscarinic receptor | 360,000 tested, 1.3% active | CHO-K1 hM1, Fluo-8 calcium fluorescence, ACh EC80 antagonist | inhibition, % at 3 µM | P11229;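 active = percent inhibition above its own plate's cutoff, namely the mean of that plate's compound wells plus 3 SD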;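 also: peak over basal fluorescence ratio during 140 s after agonist addition; 0% = ACh EC80 plus DMSO and 100% = DMSO alone without agonist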
* = called active by the depositor; · = no result given. Compounds with a hit are over-represented: about 2.3% of the library has one in this group of screens.

SMILES	CHO-K1 Ca antag	CHO-K1 Ca ag	M1 PAM parental	CHRM1 PAM	M1 ag	CHRM1 antagonist
Cc1noc(C)c1NC(=O)Nc1ccc2c(c1)C(=O)N([C@H](C)CO)C[C@@H](C)[C@@H](CN(C)S(=O)(=O)c1cn(C)cn1)OCCCC[C@H](C)O2	26.0*	0.4	10.2	1.1	-3.4	-3.5
CCCCOc1ccc(CNC(=S)N/N=C/c2ccc(OC)c(OC)c2)cc1	-4.6	0.0	18.4	3.2	-2.2	-30.7
Cc1ccc(S(=O)(=O)NC(CC(C)C)C(=O)Oc2ccc3c4c(c(=O)oc3c2)CCC4)cc1 (stereo unspecified)	24.9*	3.4	-12.4	-19.1	-4.5	42.9*
CNC(=O)Nc1cccc(-c2ccnc(C)n2)c1	-2.3	19.9*	-2.0	3.3	-2.4	-14.7
S=C(Nc1ccc(Cl)c(Cl)c1)NC1CCCCC1	12.7	22.8*	1.6	-29.3	-3.5	44.4*
CCOC(CNc1c([N+](=O)[O-])c(=O)n(C)c(=O)n1C)OCC	-9.1	0.2	0.5	-3.2	-2.3	4.0
Cc1nn(C2CCS(=O)(=O)C2)c(Cl)c1/C=C/C(=O)OCC(N)=O (stereo unspecified)	-7.4	1.4	7.0	7.5	-3.1	-12.8
O=C(CCc1nc(-c2ccccc2)no1)Nc1cccnc1	-5.3	15.6*	10.3	5.5	-3.9	-3.0
COCCN1CCc2[nH]c(=S)[nH]c(=O)c2C1	2.9	4.0	13.1	-1.9	-3.6	5.8
CC(=O)OC1(C)C=Cc2ccccc2C1=NS(=O)(=O)c1ccccc1 (stereo unspecified)	-2.3	-0.3	10.5	2.8	-0.4	-2.4
O=C(Cn1cnc2c(nnn2Cc2ccc(F)cc2)c1=O)NCC1CCCO1 (stereo unspecified)	1.4	0.8	12.4	4.2	0.7	2.9
COc1cc(O)cc2c1[C@@H]1Oc3c(ccc(O)c3CC=C(C)C)[C@@H]1CO2	-12.3	0.6	8.6	0.1	-4.5	-7.5
C=C1C(=O)C=C2CN(C(=O)c3ccccc3)[C@@](Cc3ccc(F)cc3)(C(=O)OC)[C@@H]12	83.3*	74.5*	-15.5	-34.2	71.9*	103.5*
CC12CCC(C(=O)N3CCCCC3)([C@H](Br)C1=O)C2(C)C (stereo partly specified)	-18.4	0.1	-0.7	3.6	-2.3	-15.5
O=C(Nc1cccnc1)c1ccc(Oc2ccccc2)cc1	-8.4	1.0	6.8	2.3	-3.4	-6.8
C=CCn1c(N)cc(=O)nc1SCC(=O)Nc1ccc(C(=O)OCC)cc1	-3.6	-0.2	-1.8	19.1	-0.5	-10.7
O=C(N/N=C/c1ccc(Cl)cc1)c1sccc1OCc1ccc(F)cc1	-8.5	0.3	29.8	7.0	0.1	-10.4
CC(C)(CO)CNC(=O)CCc1nnc(C2(c3ccc(Cl)cc3)CCC2)o1	3.6	-0.1	-1.1	3.1	-4.3	0.7
CCN(CC(=O)NCc1ccc(F)cc1)C(=O)C(C)Oc1cccc(Cl)c1 (stereo unspecified)	-12.2	0.2	-6.3	-7.4	-3.5	5.9
O=C(COc1ccc2c(-c3ccccc3)cc(=O)oc2c1)Nc1ccc(CCO)cc1	25.9*	17.8*	-20.0	-11.0	4.9	23.8
CN(C)CCOCCSc1ccc(Cl)cc1	-2.6	0.3	18.4	-7.9	-7.0	5.4
O=C(c1ccccc1F)N1CCN(Cc2ccc3c(c2)OCO3)CC1	-6.9	1.0	13.2	4.5	-4.5	-4.3
CC(=O)Oc1c(Cl)c(N2CCOCC2)c(OC(C)=O)c2ccccc12	7.0	1.2	8.1	5.1	-4.5	-1.5
Cc1ccccc1S(=O)(=O)Cc1ccc(C(=O)N2CCN(c3cccc(C)c3C)CC2)o1	26.2*	6.5	3.9	-6.5	2.7	24.9
CN1OC[C@@H]2CN(C(=O)C(C)(C)C)[C@H](c3ccc(-c4cccnc4)cc3)C[C@@H]21	30.2*	-0.3	-8.6	5.1	5.0	7.8
SMILES	CHO-K1 Ca antag	CHO-K1 Ca ag	M1 PAM parental	CHRM1 PAM	M1 ag	CHRM1 antagonist
COc1ccc(NS(=O)(=O)c2cc(NC(=O)CCNC(C)=O)ccc2N2CCCCC2)cc1	-11.4	0.6	17.9	-11.3	-5.3	44.0*
C=CCN(CC=C)S(=O)(=O)c1ccc2nc(NC(=O)C(C)C)sc2c1	-14.5	33.2*	43.3*	-5.6	23.9*	-5.5
Cc1ccc(S(=O)(=O)Nc2ccccc2C(=O)Nc2nc(-c3ccc(F)cc3)cs2)cc1	25.8*	15.9*	4.7	-16.7	-1.0	35.4
Cn1c2ccccc2c2cc(C(=O)N3CCN(CCO)CC3)sc21	24.2*	-0.2	-5.6	4.1	-4.6	0.2
CCCN1CCN(C(=O)c2ccc(CS(=O)c3ccc(Br)cc3)o2)CC1 (stereo unspecified)	0.8	-0.1	4.0	-3.1	-8.0	5.8
COc1cc(-c2cc3nc(NCc4cccc(Cl)c4)ccn3n2)cc(OC)c1OC	-13.4	3.0	14.6	-8.1	-3.7	0.2
O=C1CCN(Cc2ccc(Br)cc2)CCN1[C@H](CO)Cc1ccccc1	-15.5	2.2	20.1	10.1	-2.4	-12.0
CCOc1ccc(CN2CCN(c3ncnc4scc(-c5ccccc5)c34)CC2)cc1	-9.3	-0.2	0.9	-5.6	22.2*	8.8
C=Cc1ccc(C(=O)N2CCCC(Nc3ccc4c(c3)OCCO4)C2)cc1 (stereo unspecified)	-20.8	3.8	31.1	11.2	-2.4	-9.8
NC(=O)c1ccc(NC(=O)COC(=O)c2ccc3c(c2)OCCO3)cc1	-4.9	20.1*	13.8	-0.4	-1.0	-0.1
Nc1cc(S(=O)(=O)Nc2ccc(Cl)cc2)ccc1N1CCOCC1	19.0	11.7	-17.3	-13.5	6.2	38.5*
S=C(NCc1ccncc1)Nc1cc(Cl)cc(Cl)c1	27.3*	13.3	-13.9	5.2	13.4	5.1
COc1cccc(CN2CCN(c3nc4nonc4nc3NC3CC3)CC2)c1	-4.2	0.0	16.9	-1.3	-9.6	-9.7
COc1ccc(S(=O)(=O)N(CC(=O)NCC2CCCO2)c2ccc(F)cc2)cc1OC (stereo unspecified)	25.8*	0.8	-6.4	0.2	-1.1	15.8
Cc1ccc(CNC(=O)CC[C@H]2O[C@@H](n3cc(C)c(=O)[nH]c3=O)C[C@@H]2O)o1	-5.3	-0.2	-2.2	-5.5	0.5	-4.4
Cc1ccccc1NC(=O)COC(=O)c1ccc(S(C)(=O)=O)c([N+](=O)[O-])c1	4.3	0.1	-8.7	3.6	-4.5	4.0
C[C@@H]1CN(Cc2nc(-c3cnccn3)no2)C[C@H](C)O1	-0.7	24.1*	11.0	-0.9	-3.4	9.5
COCCN(C(=O)CSc1nnc(-c2cccc(OC)c2)n1C)c1c(N)n(Cc2ccccc2)c(=O)[nH]c1=O	-15.6	1.5	22.2	6.1	-4.8	-7.1
O=C(OCCC12CC3CC(CC(C3)C1)C2)c1ccc(NCc2cc(O)ccc2O)cc1	-4.8	-0.4	-6.4	35.3*	13.3	-10.7
